A number with no mark means an inactive call. Calls come from the whole dose curve; as a rule, active = well fitted curve in the direction sought with a large enough effect; inactive = no such curve, though single readings can be large or run the other way.

The record followed here is PubChem BioAssay AID488846 (National Center for Advancing Translational Sciences (NCATS), 2010).

For the experiment, the target named is Alpha-galactosidase A (Homo sapiens) (UniProt P06280). The experiment in a line: qHTS Assay for Inhibitors and Activators of N370S glucocerebrosidase as a Potential Chaperone Treatment of Gaucher Disease: Alpha-Galactosidase Counterscreen for Probe SAR. Particulars: purified human alpha-galactosidase, 4-MU-alpha-Gal fluorescence. An excerpt: NIH Chemical Genomics Center [NCGC] NIH Molecular Libraries Probe Production Centers Network [MLPCN] MLPCN Grant: MH086442-01 Assay Submitter (PI): Wei Zheng Glucocerebrosidase (GC) catalyzes the hydrolysis of beta-glucocerebroside to glucose and ceramide in lysosomes. Mutations in the glucocerebrosidase gene result in Gaucher disease, an autosomal recessive lysosomal storage disorder. Many of the mutations encountered in patients with Gaucher disease are missense alterations that may cause misfolding, decreased stability and/or mistrafficking of this lysosomal protein. […] These inhibitors include iminosugar analogs and three non-iminosugar inhibitors identified from a previous HTS of 62,000 compounds with the wild type recombinant enzyme. However, the enhancement of enzyme activity by the chaperone action of an enzyme inhibitor must be balanced against the direct inhibition of the enzyme. An enzyme activator could also function as a chaperone by binding to the enzyme and helping to correct its misfolding and mistrafficking. While activators for GC have not yet been identified, they may have better therapeutic potential than inhibitors. Therefore the discovery and development of chemical activators may provide a new strategy for the chaperone therapy. To characterize compound selectivity, selected hits from the primary screen were screened against purified alpha-galactosidase, a related sugar hydrolase. Alpha-galactosidase is a homodimeric glycoprotein that hydrolyzes the terminal alpha-galactosyl moieties from glycolipids and glycoproteins.
Alpha-galactosidase A (Homo sapiens), sequence (P06280 whole entry, looked up): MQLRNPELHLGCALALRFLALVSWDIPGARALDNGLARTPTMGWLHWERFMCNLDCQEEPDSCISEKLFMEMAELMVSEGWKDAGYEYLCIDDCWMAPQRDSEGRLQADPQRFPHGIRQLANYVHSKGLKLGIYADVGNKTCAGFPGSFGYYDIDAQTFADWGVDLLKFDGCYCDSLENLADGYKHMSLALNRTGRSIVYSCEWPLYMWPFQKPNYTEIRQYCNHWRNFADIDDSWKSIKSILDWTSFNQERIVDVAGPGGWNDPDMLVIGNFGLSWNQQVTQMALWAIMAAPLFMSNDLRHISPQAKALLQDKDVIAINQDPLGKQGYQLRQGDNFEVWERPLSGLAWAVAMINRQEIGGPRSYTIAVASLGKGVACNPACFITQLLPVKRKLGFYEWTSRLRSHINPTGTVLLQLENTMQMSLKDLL
NCGC Assay Protocol Summary: This is a fluorogenic enzyme assay with 4-Methylumbelliferyl alpha-D-galactopyranoside as the substrate and human […] as the enzyme preparation. Upon the hydrolysis of this fluorogenic substrate, the resulting product, […]. 4-Methyllumbelliferone, can be excited at 365 nm and emits at 440 nm. This fluorescence which can be detected by a standard fluorescence plate reader. Data were normalized to the controls for basal activity (without enzyme) and 100% activity (with enzyme). In the AC50 values were determined from concentration-response data modeled with the standard Hill equation. Assay buffer: 50 mM citric acid (titrated with potassium phosphate to pH 4.5), 0.005% Tween-20, pH 4.5. (pH 4.5 is an optimal condition for this enzyme assay) 1536-well assay protocol for the human alpha-galactosidase: (1) Add 2 ul/well of enzyme (12 nM final) (2) Add 23 nL compounds in DMSO solution. The final titration was 0.7 nM to 77 uM. (3) Add 1 ul of substrate ([…]) (4) Incubate at room temperature for 20 min. (5) Add 2 ul stop solution (1M NaOH and 1M Glycine mixture, pH 10) (6) Detect the assay plate in a ViewLux plate reader (PerkinElmer) with Ex=365 nm and Em=440nm.
A general note: In qHTS, concentration-response curves come from the screen itself.
Take `O=C(Nc1ccccc1Sc1ccccc1)c1cnn2c1NC(=C1CC1)C=C2C(F)(F)F`: the max response was -8.17%.
The result for `O=C(Nc1ccc2c(c1)CCC2)c1cnn2c1NC(=C1CC1)C=C2C(F)F` reads -2.77%; that for `O=C(NC1CCCCC1)c1cnn2c1NC(=C1CC1)C=C2C(F)F`, -4.62%; that for `O=C(Nc1ccccc1Sc1ccccc1)c1cnn2c1NC(=C1CC1)C=C2C(F)F`, -8.53%.
Next, `C=C1C=C(C(F)F)n2ncc(C(=O)Nc3ccc(C(C)CC)cc3)c2N1` (stereo unspecified): -7.63%; `C#Cc1ccc(NC(=O)c2cnn3c(C)cc(C)nc23)cc1`: -7.39%.
